# POLB inh – qHTS Assay for Inhibitors of DNA Polymerase Beta; Potency, µM (doses to about 114 µM), for inactives: at the top dose activity change, negative = inhibition, hits mostly inhibitors; 340,000 compounds, 1.3% hits; P06746; Pol beta primer extension/strand displacement, fluorescence kinetic; note: % is set by controls: 0 for no effect and ±100 for the full control effect
#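 Preincubation: enzyme (10 nM) with compound, 15 min, RT. Reaction: substrate added to 50 nM final. Reads: 0 and 10 min. Analysis: normalized, Hill fit.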
# Pol iota inh – qHTS for Inhibitors of Polymerase Iota. DNA polymerase iota (Homo sapiens), Q9UNA4. Pol iota fluorescent replication assay, 10 min. Potency, µM (doses to about 115 µM), inactives show at the highest dose activity, negative = inhibition, hits mostly inhibitors. 390,000 compounds, 1% hits. AID 588590, 2011
# Target sequence (Q9UNA4 whole entry, looked up): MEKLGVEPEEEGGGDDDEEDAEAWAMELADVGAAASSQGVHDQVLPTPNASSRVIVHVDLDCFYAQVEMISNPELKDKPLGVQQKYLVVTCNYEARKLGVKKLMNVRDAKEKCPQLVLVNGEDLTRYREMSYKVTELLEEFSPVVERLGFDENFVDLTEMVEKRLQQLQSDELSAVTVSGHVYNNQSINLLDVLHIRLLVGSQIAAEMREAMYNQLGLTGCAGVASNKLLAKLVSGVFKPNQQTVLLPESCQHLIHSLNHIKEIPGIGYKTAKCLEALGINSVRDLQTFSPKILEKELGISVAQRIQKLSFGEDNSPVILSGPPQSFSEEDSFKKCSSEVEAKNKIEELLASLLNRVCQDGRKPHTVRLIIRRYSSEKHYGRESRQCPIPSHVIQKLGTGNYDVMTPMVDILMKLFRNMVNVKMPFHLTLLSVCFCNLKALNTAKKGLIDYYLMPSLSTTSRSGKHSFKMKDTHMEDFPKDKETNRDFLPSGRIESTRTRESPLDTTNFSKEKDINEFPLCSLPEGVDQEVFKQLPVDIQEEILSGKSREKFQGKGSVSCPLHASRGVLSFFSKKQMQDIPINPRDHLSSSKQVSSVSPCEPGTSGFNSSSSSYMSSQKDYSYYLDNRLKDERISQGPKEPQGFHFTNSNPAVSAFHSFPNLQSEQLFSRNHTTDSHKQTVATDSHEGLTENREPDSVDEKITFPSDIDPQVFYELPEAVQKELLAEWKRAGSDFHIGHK
#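 Fluorescent replication assay read twice, at 0 min and 10 min after adding 50 nM (final) substrate. Enzyme (10 nM) and compounds were first incubated 15 min at room temperature; enzyme-free buffer wells were negative controls.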
# POLH inh – qHTS for Inhibitors of Polymerase Eta | recombinant Pol eta, fluorescent DNA replication assay | Potency, µM (titrated, usually from 114 µM), for inactives: top-dose activity change, negative = inhibition, hits mostly inhibitors | AID 588591, 2011 | 390,000 compounds, 1.2% hits; note: % is set by controls: 0 for no effect and ±100 for the full control effect
#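 Fluorescent replication assay: 50 nM final substrate added after a 15 min room-temperature compound preincubation with 10 nM enzyme. Signal taken at 0 min and again at 10 min.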
# WRN helicase inh – qHTS for Inhibitors of WRN Helicase. Bifunctional 3'-5' exonuclease/ATP-dependent helicase WRN (Homo sapiens), Q14191. WRN helicase unwinding, fluorescent forked duplex, kinetic. Potency, µM (doses to about 114 µM), inactives show at the highest dose activity change, negative = inhibition, hits mostly inhibitors. 360,000 compounds, 0.46% hits. AID 651768, 2012; note: % is set by controls: 0 for no effect and ±100 for the full control effect; nearly all actives have a fitted effect of over 55% in size
#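 Fluorescence dequenching readout, ex 525 nm/em 598 nm, kinetic mode: forked duplex DNA (100 nM final) with adjacent fluorophore and quencher unwound by WRN (20 nM final) with 2 mM ATP. Compound preincubation 15 min, room temperature.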
# POLK inh – qHTS for Inhibitors of Polymerase Kappa. purified Pol kappa, fluorescent DNA synthesis assay, 10 min. Potency, µM (highest dose often 107 µM), for the others: at the top dose activity, negative = inhibition, hits mostly inhibitors. 400,000 compounds, 0.53% hits. AID 588579, 2011; note: % is set by controls: 0 for no effect and ±100 for the full control effect
#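 Kinetic fluorescence readout at 0 and 10 min followed reaction start with substrate at 50 nM final. Beforehand, enzyme (10 nM Pol kappa) stood 15 min with compound at room temperature; buffer-only wells were negative controls.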
# Active calls of the source: *; ? = inconclusive; . = no result shown; [ ] = remark or other dose. An excerpt weighted towards active compounds, which were near 2.3% of everything screened. Calls come from the whole dose curve; as a rule, active = well fitted curve in the direction sought with a large enough effect; inconclusive = small, poorly fitted or top-dose-only effect, or another doubt; inactive = no such curve, though single readings can be large; an effect the other way counts as inactive or inconclusive. Potency is the fitted concentration of half-maximal effect.
SMILES,POLB inh,Pol iota inh,POLH inh,WRN helicase inh,POLK inh
O=C(Nc1nnc(S(=O)(=O)N2CCc3ccccc32)s1)c1cccc(Cl)c1,3.5%,13.6%,89.1µM*,.,-18.3%
CCc1ccc(NS(=O)(=O)c2ccc3[nH]cc(C(=O)NCCCOC(C)C)c(=O)c3c2)cc1,39.8µM*,?,?,.,?
COc1cc(C=C(c2nc3ccccc3s2)c2nc3ccccc3s2)ccc1O,1.6%,59.0%,-21.3%,-14.5%,-7.4%
COc1cccc(/C=c2/[nH]c(=O)/c(=C\c3cccc(OC)c3OC)[nH]c2=O)c1OC,.,1.6%,.,.,-4.2%
CC(C)C[C@H](NC(=O)[C@H](CO)NC(=O)CNC(=O)[C@H](CCCCN)NC(=O)[C@H](CCCN=C(N)N)NC(=O)[C@H](C)NC(=O)[C@H](Cc1ccccc1)NC(=O)[C@@H](N)CCCN=C(N)N)C(=O)N[C@@H](CCCN=C(N)N)C(=O)N[C@@H](CCC(N)=O)C(=O)N[C@@H](CCCCN)C(=O)N[C@@H](CC(N)=O)C(=O)N[C@H](C(=O)O)C(C)C,.,.,.,.,9.6%[60.1 µM]
Cc1[nH]c2ccccc2c1/C=N/Nc1nncn1N,?,5.01µM*,-23.1%,-2.4%,-5.2%
COc1ccc(/C=N\NC(=O)c2ccccc2F)cc1COc1ccc(F)cc1,39.1%,-6.6%,-5.9%,-9.7%,-5.7%
COc1cccc(NC(=O)Nc2cc(-c3cn4cccnc4n3)ccc2OC)c1,-25.5%,?,?,.,-19.3%
NC(=O)c1ccc(NC(=O)COC(=O)c2cc3c(s2)CCC3)cc1,.,79.4µM*,11.2µM*,-22.0%,?
CC(=O)N[C@H]1CSSC[C@@H](C(=O)N2CCC[C@H]2C(=O)N2CCC[C@H]2C(=O)N[C@@H](CCCCN)C(=O)N[C@@H](CC(=O)O)C(N)=O)NC(=O)CNC(=O)[C@H](Cc2c[nH]c3ccccc23)NC(=O)[C@H](CCCNC(=N)N)NC(=O)[C@@H](Cc2ccc(Cl)c(Cl)c2)NC(=O)[C@H](Cc2cnc[nH]2)NC(=O)[C@H](CCC(=O)O)NC1=O,.,.,.,.,-5.2%[12 µM]
CCOC(=O)c1ccccc1NS(=O)(=O)c1ccccc1F,19.3%,79.4µM*,-14.0%,-12.0%[57.1 µM],-20.3%
c1ccc(-c2[nH]ncc2-c2ccnc3ccccc23)nc1,.,.,.,.,7.9%[60.1 µM]
Nc1cccc2cccnc12,.,?,.,.,-17.0%
CCCCN(C)C(=O)c1cc2cc3ccc(OC)cc3nc2s1,-1.5%,-7.1%,-9.1%,-3.5%,-10.0%
Cc1ccc(Cn2cccc2/C=C2/C(=N)N3C=CSC3=NC2=O)cc1,0.4%,?,70.8µM*,-19.0%,-8.1%
O=C(O)CCc1ccc(-c2ccc(Br)cc2)n1CC(=O)O,35.5µM*,?,?,-12.1%[57.1 µM],-23.3%
CSCC[C@H](N)C(=O)N[C@@H](CCCN=C(N)N)C(=O)N[C@@H](Cc1ccccc1)C(=O)N[C@@H](Cc1ccccc1)C(=O)N[C@H](C(=O)O)C(C)C,.,.,.,.,-2.9%[60.1 µM]
NC(=O)c1c(NC(=O)COC(=O)c2ccc(O)c(Cl)c2)sc2c1CCCC2,.,?,50.1µM*,-32.7%,-24.9%
O=C(COC(=O)c1ccc(Br)o1)NCc1ccc(F)cc1,.,-16.1%,-2.9%,-4.5%,-4.7%
CCOC(=O)C1=C(C)NC(C)=C(C(=O)OCC)C1c1cn(-c2ccccc2)nc1-c1ccco1,-2.3%,0.3%,1.8%,-4.9%,-10.7%
Cc1ccc(-c2nn(-c3ccccc3)cc2/C=C/C(=O)O)o1,-0.5%,?,-11.5%,-9.0%,0.0%
O=C(COC(=O)c1ccccc1OCc1cccc(Br)c1)Nc1ccc(Br)cc1,.,-8.6%,.,.,-1.0%
CCN1CCN(C(=O)c2ccc3c(c2)N(Cc2cccc(F)c2)C(=O)c2ccccc2S3)CC1,?,?,?,.,-2.4%[60.1 µM]
Cc1c(OCC(=O)N[C@@H](Cc2c[nH]c3ccccc23)C(=O)O)ccc2c1oc(=O)c1ccccc12,-10.7%,31.8%,79.4µM*,-6.0%[11.6 µM],-12.6%
CC[C@H](C)[C@H](NC(=O)[C@H](CC(=O)O)NC(=O)[C@H](CC(C)C)NC(=O)[C@H](NC(C)=O)C(c1ccccc1)c1ccccc1)C(=O)N[C@H](C(=O)N[C@@H](Cc1c[nH]c2ccccc12)C(=O)O)[C@@H](C)CC,.,.,.,.,11.0%[60.1 µM]
CC(C)OC(=O)c1cn(-c2ccccc2)nc1-c1ccco1,39.8µM*,?,?,?,?

# Screens (PubChem BioAssay)
